Assay outcomes deposited in PubChem BioAssay by National Center for Advancing Translational Sciences (NCATS).
Pol eta inh – blocks human DNA polymerase eta activity; AID 588591; recombinant Pol eta, fluorescent DNA replication assay; Q9Y253; Potency, µM (highest dose often 114 µM), usual class: inhibitors; 1.2% of 390,000 active
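Pol eta at 10 nM preincubated with compounds 15 min at room temperature; reaction started with fluorescent substrate (50 nM final) and read kinetically at 0 and 10 min.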
TDP1 inh – TDP1 (human) enzyme inhibition. 0.28% of 350,000 active. Potency, µM (titrated, usually from 130 µM), actives largely listed as inhibitors. AID 485290. recombinant TDP1, AlphaScreen DNA substrate cleavage. Q9NUW8; further: nearly all actives have a fitted effect of over 40% in size
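Enzyme-compound mixtures sat 15 min at room temperature, followed by a 5 min reaction with 15 nM final substrate and 10 min with AlphaScreen beads. Recombinant human Tdp1 was used at 1 nM final.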
FEN1 inhibitor – blocks human flap endonuclease 1. P39748. Recombinant FEN1 flap cleavage, fluorescence, 15 min. Potency, µM (highest dose often 114 µM), hits mostly inhibitors. 0.35% of 390,000 active; further: nearly all actives have a fitted effect of over 65% in size
Target sequence (P39748 whole entry, looked up): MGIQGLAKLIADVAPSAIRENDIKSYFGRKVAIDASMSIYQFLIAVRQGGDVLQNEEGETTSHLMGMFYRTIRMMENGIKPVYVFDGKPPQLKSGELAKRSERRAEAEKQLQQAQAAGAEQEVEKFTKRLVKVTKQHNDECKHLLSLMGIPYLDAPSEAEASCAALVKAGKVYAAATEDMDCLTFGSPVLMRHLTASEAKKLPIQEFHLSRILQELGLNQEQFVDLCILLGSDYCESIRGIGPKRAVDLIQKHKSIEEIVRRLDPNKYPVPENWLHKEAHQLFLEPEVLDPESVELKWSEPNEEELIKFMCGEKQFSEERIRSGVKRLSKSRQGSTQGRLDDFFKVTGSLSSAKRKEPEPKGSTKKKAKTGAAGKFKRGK
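Concentration–response screening of FEN1 (10 nM): 15 min compound preincubation at room temperature, reaction started with 50 nM substrate and read at 0 and 15 min. Corrected, normalized data were fitted by a four-parameter Hill equation.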
Pol beta inh – blocks human DNA polymerase beta activity. P06746. Pol beta primer extension/strand displacement, fluorescence kinetic. Potency, µM (titrated, usually from 114 µM), actives largely listed as inhibitors. 1.3% of 340,000 active. AID 485314
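Homogeneous kinetic assay of primer extension and strand displacement by 10 nM Pol beta, preincubated 15 min at room temperature with compound before 50 nM substrate (final) was added. Read at 0 and 10 min; four-parameter Hill fit.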
POLI inh – inhibitors of human DNA polymerase iota | 1% of 390,000 active | Q9UNA4 | Pol iota fluorescent replication assay, 10 min | Potency, µM (highest dose often 115 µM), hits mostly inhibitors | AID 588590
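Pol iota at 10 nM preincubated 15 min with compounds at room temperature; reaction started with fluorescent substrate, 50 nM final. Fluorescence read kinetically at 0 and 10 min; buffer-only wells as negative control.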
Pol kappa inh – inhibitors of human DNA polymerase kappa; 0.53% of 400,000 active; Q9UBT6; purified Pol kappa, fluorescent DNA synthesis assay, 10 min; Potency, µM (top dose mostly 107 µM), actives largely listed as inhibitors
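Kinetic fluorescence readout at 0 and 10 min followed reaction start with substrate at 50 nM final. Beforehand, enzyme (10 nM Pol kappa) stood 15 min with compound at room temperature; buffer-only wells were negative controls.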
A number is an active result. Most compounds without a hit are left out; they make up all but 2.4% or so of the library. The call rests on the fitted dose curve; in most records, active means well fitted curve in the direction sought with a large enough effect; inconclusive means small, poorly fitted or top-dose-only effect, or another doubt; inactive means no such curve, though single readings can be large; an effect the other way counts as inactive or inconclusive.

For O=C(Nc1cccc(N2C(=O)C3C4C=CC(C4)C3C2=O)c1)c1cccs1 (stereo unspecified) the results were Pol eta inh inactive, TDP1 inh inactive, FEN1 inhibitor inactive, Pol beta inh inactive, POLI inh inactive and Pol kappa inh inactive.
O=C(O)c1cc(=O)n(Cc2ccccc2)c(=O)[nH]1 was read as Pol eta inh inactive, FEN1 inhibitor inactive, Pol beta inh inactive, POLI inh inactive and Pol kappa inh inactive.
Screening O=C(O)c1ccc(CN2C(=O)CSC2=S)cc1 returned Pol eta inh inactive, TDP1 inh inconclusive, FEN1 inhibitor inconclusive, Pol beta inh inconclusive, POLI inh inconclusive and Pol kappa inh 50µM.
C/C=C/c1ccc(OCc2cc(=O)n3cc(C)ccc3n2)c(OC)c1 was read as Pol eta inh inactive, TDP1 inh inactive, FEN1 inhibitor inactive, Pol beta inh 35.5µM, POLI inh inconclusive and Pol kappa inh inactive.
`Cc1ccc(O)c(CP(=O)(c2ccccc2)c2ccccc2)c1` gave Pol eta inh inactive, TDP1 inh inactive, FEN1 inhibitor inactive, Pol beta inh inactive, POLI inh inactive and Pol kappa inh inactive.
Cc1ccc(C(=O)N/N=C/c2c(O)ccc3ccccc23)cn1 was read as Pol eta inh 50.1µM, FEN1 inhibitor inactive, Pol beta inh 50.1µM, POLI inh inconclusive and Pol kappa inh inactive.
`COc1ccc(NC(=S)NC(=O)/C=C/c2ccco2)cc1` gave Pol eta inh inactive, TDP1 inh inactive, FEN1 inhibitor inactive, Pol beta inh inconclusive, POLI inh inactive and Pol kappa inh inactive.
`Cc1c(CN2CCCC(C)C2)c(O)n(CCO)c(=O)c1C#N` (stereo unspecified) gave Pol eta inh inactive, TDP1 inh inactive, FEN1 inhibitor inactive, Pol beta inh inconclusive, POLI inh inactive and Pol kappa inh inactive.
Cc1cc(NS(=O)(=O)c2ccc(NC(=O)COc3ccccc3C(C)(C)C)cc2)no1 was read as Pol eta inh inactive, TDP1 inh inactive, FEN1 inhibitor inactive, Pol beta inh inconclusive, POLI inh inactive and Pol kappa inh inactive.
`O=C(/C=C/c1cccc([N+](=O)[O-])c1)c1ccccc1` gave TDP1 inh inactive.
For O=C(COc1ccc(Cl)cc1)OCC(=O)N1CCCC1 the results were Pol eta inh inactive, TDP1 inh inactive, FEN1 inhibitor inactive, Pol beta inh inactive, POLI inh inactive and Pol kappa inh inactive.
Cc1cccc(CSCc2ccc(C(=O)O)o2)c1 was read as Pol eta inh inactive, FEN1 inhibitor inactive, Pol beta inh inactive, POLI inh inactive and Pol kappa inh inactive.
For COc1ccc(/C=N/NC(=O)c2nn(-c3ccccc3)c(=O)c3c(N)scc23)cc1 the results were Pol eta inh inactive, FEN1 inhibitor inactive, Pol beta inh inconclusive, POLI inh 12.6µM and Pol kappa inh 35.5µM.
Cc1ccc(-n2c3nc(=O)[nH]c(=O)c-3cc3cc([N+](=O)[O-])ccc32)cc1 was read as Pol eta inh 45µM, TDP1 inh inactive, FEN1 inhibitor inactive, Pol beta inh inactive, POLI inh inconclusive and Pol kappa inh inactive.
COc1ccc(-c2csc(NC(=O)CC(NC(C)=O)c3ccccc3)n2)cc1OC (stereo unspecified) was read as Pol eta inh inactive, TDP1 inh 79µM, FEN1 inhibitor inactive, Pol beta inh inactive, POLI inh inactive and Pol kappa inh inactive.
COc1ccc(C(=O)COC(=O)c2ccc(Cl)nc2)c(OC)c1 was read as Pol eta inh inconclusive, TDP1 inh 50µM, FEN1 inhibitor inactive, POLI inh 40µM and Pol kappa inh inactive.
COc1cc(OC)c(NC(=O)C2CCN(C(=O)c3sc4nc[nH]c(=O)c4c3C)CC2)cc1Cl was read as Pol eta inh inactive, TDP1 inh inactive, FEN1 inhibitor inactive, Pol beta inh inactive, POLI inh inconclusive and Pol kappa inh inactive.
C/C(CC(=O)Nc1cccc(Cl)c1Cl)=N\NC(=O)c1ccccc1C was read as Pol eta inh inactive, TDP1 inh inactive, FEN1 inhibitor inactive, Pol beta inh 50.1µM, POLI inh inactive and Pol kappa inh inactive.
For Cc1cccc(-c2noc(-c3ccc(NCC4CCCO4)c([N+](=O)[O-])c3)n2)c1 (stereo unspecified) the results were Pol eta inh inactive, TDP1 inh inactive, FEN1 inhibitor inactive, Pol beta inh inactive, POLI inh inconclusive and Pol kappa inh inactive.
For O=C(NNC(=O)c1ccc(NC(=O)c2ccccc2)cc1)Nc1ccccc1 the results were Pol eta inh inconclusive, FEN1 inhibitor inactive, Pol beta inh 11µM, POLI inh 40µM and Pol kappa inh inconclusive.
Screening Cc1ccc(OCC(=O)NCc2ccco2)cc1C returned Pol eta inh inconclusive, TDP1 inh inactive, FEN1 inhibitor inactive, Pol beta inh inactive, POLI inh inactive and Pol kappa inh inactive.
For N/C(=C\C(=O)c1cc(Cl)ccc1O)C(Cl)(Cl)Cl the results were Pol eta inh 50.1µM, TDP1 inh inactive, FEN1 inhibitor inactive, Pol beta inh inactive, POLI inh inconclusive and Pol kappa inh inactive.
Screening O=[N+]([O-])c1cc([N+](=O)[O-])c(Oc2cccc3c2CCCC3)cc1NN1CCCCC1 returned Pol eta inh inactive, FEN1 inhibitor inactive, POLI inh inactive and Pol kappa inh inactive.
N#Cc1cccc(NC(=O)CSc2sc3c(O)cc(=O)[nH]c3c2C#N)c1 was read as Pol eta inh 50.1µM, TDP1 inh inactive, FEN1 inhibitor inconclusive, Pol beta inh inconclusive, POLI inh inconclusive and Pol kappa inh inconclusive.
Screening COc1ccc2c(=O)c3c(=O)n(-c4ccc(C)cc4)c(-c4ccccc4)nc3oc2c1 returned TDP1 inh inactive and Pol beta inh inactive.
For NC(=O)C[C@H]1NC(=O)[C@H](CCC(=O)O)NC(=O)c2cc([N+](=O)[O-])cc(I)c2NCCC[C@@H](C(N)=O)NC1=O the results were Pol eta inh 35.5µM, TDP1 inh inactive, FEN1 inhibitor inactive, Pol beta inh inactive, POLI inh inconclusive and Pol kappa inh inconclusive.
O=C(O)CSc1c2c(nc3cc(C(=O)Nc4ccc(F)c(Cl)c4)ccc13)CCCC2 was read as Pol eta inh 50µM, TDP1 inh 56µM, FEN1 inhibitor inconclusive, Pol beta inh inactive, POLI inh inconclusive and Pol kappa inh inactive.
Cc1ccc(Cl)cc1NC1=C/C(=N\S(=O)(=O)c2cccs2)c2ccccc2C1=O was read as Pol eta inh inconclusive, TDP1 inh inactive, FEN1 inhibitor inactive, Pol beta inh inactive, POLI inh 3.98µM and Pol kappa inh inactive.
Screening CCCCN(CCCC)CC(O)c1cc(Cl)cc2c1-c1ccc(Cl)cc1C2=Cc1ccc(Cl)cc1 (stereo unspecified) returned FEN1 inhibitor inactive, POLI inh inactive and Pol kappa inh inactive.
CN(C)c1ccc(/C=C/C(=O)c2cccc(Br)c2)cc1 was read as Pol eta inh inactive, FEN1 inhibitor inactive, Pol beta inh inconclusive, POLI inh 79µM and Pol kappa inh inconclusive.
